TAG inh = triacylglycerol accumulation inhibition; H9c2 cells, Nile Red lipid (TAG) fluorescence; cells loaded with 200 µM oleic acid; inhibition, % at 12.5 µM; 230,000 compounds, 0.66% hits; AID 651582;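 active = pattern-corrected inhibition of lipid staining of at least 50% with the nuclear-stain viability signal not falling by more than 50%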;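 also: 0% = DMSO wells and 100% = triacsin C control wells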
Cardio protect = myocardial damage modulation in H9c2 cells; H9c2 cardiomyocytes, H2O2 injury protection, ATPLite, 2 h; protection from H2O2 cell death, % at 20 µM; 360,000 compounds, 0.63% hits; AID 588492;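 active = compounds giving at least 50% protection of heart cells from peroxide-induced death in the single-dose screen, raw or plate-pattern-corrected value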;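 also: 0% = DMSO wells with peroxide and 100% = DMSO wells without peroxide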
PfGluPho inh = PfG6PD (Plasmodium falciparum) enzyme inhibition | PfGluPho enzyme, NADPH resazurin-diaphorase fluorescence | inhibition, % at 20 µM | 350,000 compounds, 0.78% hits | AID 504690;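 active = inhibition reaching at least a set limit at 20 µM in the primary screen, cut at about 59% in these data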;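 also: 0% = DMSO wells with substrate and 100% = DMSO wells lacking glucose-6-phosphate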
APOBEC3A inh = inhibitors of human APOBEC3A DNA deaminase | inhibition, % at 20 µM | P31941 | recombinant A3A, FAM/TAMRA ssDNA deamination fluorescence | 330,000 compounds, 0.41% hits;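 active = at least 40% inhibition at 20 µM here, with at most 30% in a related deaminase screen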;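 also: plate controls were A3A with DMSO for no effect and wells lacking A3A enzyme for full effect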
Target sequence (P31941 whole entry, looked up): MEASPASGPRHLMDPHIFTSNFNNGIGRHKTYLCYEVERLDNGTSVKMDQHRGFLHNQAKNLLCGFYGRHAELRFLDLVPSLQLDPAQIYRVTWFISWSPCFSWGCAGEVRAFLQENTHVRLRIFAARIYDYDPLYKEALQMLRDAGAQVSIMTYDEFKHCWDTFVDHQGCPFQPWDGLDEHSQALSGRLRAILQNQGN
NadD inh = blocks S. aureus nicotinate mononucleotide adenylyltransferase; purified NadD enzyme, colorimetric absorbance read-out; inhibition, % at 20 µM; 360,000 compounds, 0.78% hits; in the data active = inhibition above about 26%
A3G deaminase = blocks human APOBEC3G single-stranded DNA deamination; AID 493012; inhibition, % at 20 µM; 330,000 compounds, 0.28% hits; Q9HC16; recombinant A3G, ssDNA deamination FAM/TAMRA fluorescence;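 active = inhibition of at least 40% at 20 µM, with no more than 30% in the related APOBEC3A deaminase screen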;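 also: plate controls were DMSO wells with A3G for no effect and wells lacking A3G enzyme for full effect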
Target sequence (Q9HC16 whole entry, looked up): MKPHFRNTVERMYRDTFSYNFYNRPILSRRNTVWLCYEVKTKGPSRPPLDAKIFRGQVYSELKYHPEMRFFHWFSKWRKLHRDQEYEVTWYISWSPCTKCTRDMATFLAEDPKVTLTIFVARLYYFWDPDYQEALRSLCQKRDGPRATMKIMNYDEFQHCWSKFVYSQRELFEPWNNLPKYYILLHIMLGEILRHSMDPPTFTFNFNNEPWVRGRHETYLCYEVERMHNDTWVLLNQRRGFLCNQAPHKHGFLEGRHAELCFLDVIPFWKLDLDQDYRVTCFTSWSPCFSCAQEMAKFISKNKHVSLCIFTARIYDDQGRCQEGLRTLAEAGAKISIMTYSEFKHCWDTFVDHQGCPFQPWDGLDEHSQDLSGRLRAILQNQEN
PfG6PD confirm = confirmation of Plasmodium falciparum G6PD inhibitors; shares compounds with PfGluPho inh; recombinant PfGluPho, NADPH-diaphorase-resazurin fluorescence; inhibition, % at 20 µM; 2,400 compounds, 34% hits;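 active = inhibition of at least 50% at 20 µM in any single replicate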;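 also: 0% = DMSO with substrate and 100% = DMSO lacking glucose-6-phosphate substrate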
Diaph ctr 10uM = diaphorase inhibition or oxidation at 10 uM NADPH. diaphorase-coupled resazurin reduction, fluorescence, NADPH 10 uM. 820 compounds, 39% hits. shares compounds with PfGluPho inh. inhibition, % at 20 µM;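 active = average inhibition reaching 50% or more with the compound at 20 µM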;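 also: resorufin red fluorescence formed as diaphorase reduces resazurin using NADPH; 0% = DMSO with enzyme and 100% = DMSO without enzyme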
Diaph ctr 30uM = diaphorase inhibition or oxidation at 30 uM NADPH | shares compounds with PfGluPho inh | Diaphorase/resazurin coupled assay, resorufin fluorescence | inhibition, % at 20 µM | 820 compounds, 29% hits | AID 504863;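 active = inhibition averaging 50% or more, tested at 20 µM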;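 also: 0% = DMSO with enzyme and 100% = DMSO wells lacking diaphorase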
An asterisk follows results filed as active; . = not tested or not shown. A selection: hits, their analogues and other compounds. The true share with any hit is near 2.9%.

SMILES	TAG inh	Cardio protect	PfGluPho inh	APOBEC3A inh	NadD inh	A3G deaminase	PfG6PD confirm	others
CC(=O)c1cccc(S(=O)(=O)N2CCC(C(=O)O)CC2)c1	11	-5	-23	4	-3	-2	.
O=C(O)CSc1cc(NS(=O)(=O)c2ccc(Cl)cc2)c2ccccc2c1O	.	-16	109*	.	4	.	91*	Diaph ctr 10uM=56*;Diaph ctr 30uM=41
COc1cc(-c2ccc3c(=O)c4ccccc4sc3c2)cc(OC)c1OC	23	-6	-5	-2	-5	-7	.
Cc1ccc(-c2ccc(/C=N/NC(N)=S)o2)cc1	15	-5	62*	-7	9	-4	16
O=C(COc1ccccc1Cl)Nc1ccc(S(=O)(=O)Nc2ccccn2)cc1	.	-8	-20	-3	4	-10	.
O=C(O)c1ccc(NC2=C/C(=N/S(=O)(=O)c3cccs3)c3ccccc3C2=O)cc1	-3	-19	106*	.	-2	.	101*	Diaph ctr 10uM=85*;Diaph ctr 30uM=84*
COc1ccc(C(=O)ON=C2C=C(C)C(=O)C(C)=C2)cc1	.	-12	76*	-4	-5	-4	52*	Diaph ctr 10uM=13;Diaph ctr 30uM=15
CCC(=O)Nc1ccc(S(=O)(=O)Nc2nccs2)cc1	8	-2	5	-4	7	-2	.
O=C(Cc1ccc(Cl)cc1)Nc1cccc(S(=O)(=O)Nc2ccccc2F)c1	.	4	3	0	-7	-2	.
Cc1cc(C)n2cc(CSc3nc4cc(Cl)ccc4o3)nc2n1	.	-14	20	5	3	-1	.
O=C(N/N=C/c1ccccc1)c1cc[n+]([O-])cc1	.	6	2	1	-2	-4	.
CN(C)S(=O)(=O)c1cccc(NC(=S)Nc2cccc3cnccc23)c1	-45	-16	69*	.	6	.	8
COc1ccccc1CNc1nc(NCc2ccccc2OC)c2sccc2n1	-7	-12	.	.	8	.	.
O=C(NCc1ccccc1)c1cc2ccc(O)cc2oc1=O	6	-7	-28	-5	-6	-4	.
Fc1ccc(C2C3=C(Nc4ncnn42)c2ccccc2OC3c2ccncc2)cc1 (stereo unspecified)	18	7	61*	3	11	5	21
O=C(Nc1ccc2nc(-c3ccc(Br)o3)[nH]c2c1)c1cccs1	38	21	86*	3	5	-3	16
Cc1cc(O)c(C(C)C)cc1N=Cc1cc([N+](=O)[O-])ccc1O	16	-10	82*	5	4	4	23
Cc1ccc2nc(C)cc(C(=O)N3CCCC(N4CCN(c5ccccc5C)CC4)C3)c2c1 (stereo unspecified)	5	6	-2	-1	2	-5	.
Cc1cccc(CNC(=O)c2ccc3c(c2)N(C)CCS3)c1	2	-3	71*	-1	1	4	-20
CCOC(=O)c1c(C)[nH]c(C(C)=NNC(=O)Cn2nc(C)cc2C)c1C	16	-2	14	-3	1	-6	.
CC1N(C)c2cccc3cccc(c23)N1C	5	-4	69*	-1	14	7	53*	Diaph ctr 10uM=1;Diaph ctr 30uM=2
CCN1CCN(CC(=O)c2c[nH]c3ccccc23)CC1	1	3	-5	-2	1	-7	.
CS(=O)(=O)Nc1ccc(-c2cn3cccnc3n2)cc1	.	5	8	4	1	1	.
COc1ccc(Nc2nnc(SCc3cc(=O)n4ccsc4n3)s2)cc1	.	63*	82*	9	-4	2	47
O=C(Nc1nc2ccccc2n1Cc1ccccc1)c1ccco1	0	58*	80*	-3	-4	-2	45
SMILES	TAG inh	Cardio protect	PfGluPho inh	APOBEC3A inh	NadD inh	A3G deaminase	PfG6PD confirm	others
NC(=S)N/N=C1\c2ccccc2-c2c(C(=O)O)cccc21	-9	7	-12	-2	-6	3	.
Cc1ccc(/C=C/C(=O)N2CCN(S(=O)(=O)/C=C/c3ccccc3)CC2)o1	7	-1	63*	3	-5	-2	15
ONC(=Nc1ccccc1Cl)c1ccccc1Cl	-6	-3	68*	-2	4	-3	41
COc1cc(CNc2ccc3[nH]c(=O)[nH]c3c2)ccc1OCc1ccc(Cl)cc1	.	-8	63*	-10	-3	-1	37
O=C(CN1CCOCC1)Nc1ccccc1Sc1ccc(Cl)cc1	.	26	11	3	-6	-7	.
Cc1ccc(-c2nc3n(n2)Cc2ccccc2-3)cc1	12	-39	77*	2	-6	2	37
CSc1ccccc1NC(=O)CSc1cccc[n+]1[O-]	5	-4	-16	0	2	-4	.
CCC1(C)Cc2c(C#N)c(N)sc(=S)c2CO1 (stereo unspecified)	-1	-7	32	-1	2	17	.
C=CCN=c1scc(-c2ccco2)n1/N=C/c1ccc(O)c(O)c1O	7	17	73*	30	20	21	48*	Diaph ctr 10uM=-2;Diaph ctr 30uM=15
CN1CCN(c2ccc(NC(=O)COc3ccccc3[N+](=O)[O-])cc2)CC1	-3	22	1	0	-1	-4	.
Cc1nn(CC(=O)N2CCOCC2)c(=O)c2nn(-c3ccccc3)c(C)c12	.	1	12	-18	-6	-5	.
O=C(O)c1cc(-c2ccc(-c3ccc(F)cc3)o2)nc2ccccc12	.	-15	93*	3	-1	30	35
O=C(NC(=S)Nc1ccc(-c2ccc(CO)o2)cc1)c1cccs1	.	24	81*	0	21	0	5
CCOC(=O)/C(=C\c1cccc(O)c1)c1nc2sc(C)c(C)c2c(=O)[nH]1	.	-10	69*	0	2	23	20
COc1ccc(-c2sc3cc4c(cc3c2C#CCO)OCO4)cc1	-46	-8	18	-2	0	-7	.
O=S(=O)(c1cc(Cl)ccc1Cl)N1CC2CCCN2c2ccc(C(F)(F)F)cc21 (stereo unspecified)	26	-16	23	-2	6	1	.
O=C(NC(=S)NCc1cccnc1)c1cccc2ccccc12	-5	5	0	-2	-6	-6	.
COc1ccc([C@H]2/C=C\CN(S(=O)(=O)c3cccc4cccnc34)[C@@H](C)C(=O)N2Cc2ccc(F)cc2)cc1	9	-2	19	-5	15	-9	.
COc1ccc2nc(C)cc(SCC(=O)N/N=C/c3ccccc3)c2c1	.	4	59	-2	-4	-5	11

Screening results (PubChem)
